{"source": "PubChem BioAssay AID1159554", "about": "(Broad Institute, 2015)", "note": "Hit rate of the full screen: of about 94,000 compounds, about 2,100 (2.2%) were called active. Rule as the data show it: active = activity change below about -80%; inconclusive = no clear call, values can overlap the other calls; inactive = above that. What follows is part of a selection rich in actives, with near analogues and random picks from the rest."}
{"assay": "Dd2 malaria parasite growth inhibition – SYBR Green fluorescence, single dose replicates, primary screen (AID 1159554)", "settings": "P. falciparum Dd2 growth, 72 h, at 10 µM, stronger effect = lower value"}
{"smiles": "COCC(=O)Nc1ccc2c(c1)C(=O)N(C)[C@H]1CC[C@@H](CC(=O)NCc3cccc(F)c3)O[C@H]1CO2", "activity change": "-2.71% (inactive)"}
{"smiles": "CC(C)NC(=O)N1[C@@H]2CN(C(=O)Nc3ccc(F)cc3)c3ccccc3[C@@H]2[C@@H]1CO", "activity change": "18.6% (inactive)"}
{"smiles": "C[C@@H]1CN([C@@H](C)CO)C(=O)c2cccc(NC(=O)Nc3ccc(F)cc3)c2O[C@@H]1CN(C)C(=O)Nc1ccccc1", "activity change": "-36.1% (inactive)"}
{"smiles": "COc1ccc(S(=O)(=O)Nc2ccc3c(c2)CC(=O)N([C@@H](C)CO)C[C@@H](C)[C@@H](CN(C)Cc2ccc(C(=O)Nc4ccccc4N)cc2)O3)cc1", "activity change": "-80.3% (active)"}
{"smiles": "COc1ccc2c3c([nH]c2c1)[C@@H](CO)N(Cc1cc(F)ccc1F)CC31CN(C(=O)C2CCC2)C1", "activity change": "-89.2% (active)"}
{"smiles": "O=C(C[C@@H]1CC[C@@H](NS(=O)(=O)c2ccc(F)cc2)[C@@H](CO)O1)NCCc1ccncc1", "activity change": "23.4% (inactive)"}
{"smiles": "C/C=C/c1ccc([C@@H]2[C@@H](CO)N(CC3CCCC3)C23CN(S(=O)(=O)CC)C3)cc1", "activity change": "-78.3% (inactive)"}
{"smiles": "COc1ccc(-c2cnc3c(c2)C(=O)N([C@H](C)CO)C[C@@H](C)[C@H](CN(C)C(=O)Cc2ccncc2)O3)cc1", "activity change": "-84.6% (active)"}
{"smiles": "CNC[C@@H]1Oc2cc(C#Cc3ccc(F)cc3)ccc2S(=O)(=O)N([C@@H](C)CO)C[C@H]1C", "activity change": "-62.7% (inactive)"}
{"smiles": "COc1ccccc1C#Cc1ccc([C@@H]2[C@H](CO)N3CCCCN(C(=O)C4CCCC4)C[C@@H]23)cc1", "activity change": "-47.8% (inactive)"}
{"smiles": "N#C[C@@H]1[C@H](c2ccccc2-c2ccccc2)[C@H](CO)N1c1ncc(-c2ccccc2)s1", "activity change": "-4.56% (inactive)"}
{"smiles": "C[C@@H]1CN([C@@H](C)CO)C(=O)c2cccc(NC(=O)Nc3ccccc3)c2O[C@H]1CN(C)Cc1ccccc1", "activity change": "-14.5% (inactive)"}
{"smiles": "CO[C@@H]1CN(C)C(=O)c2cc(NC(=O)NC3CCCC3)ccc2OC[C@H](C)NC[C@H]1C", "activity change": "14.4% (inactive)"}
{"smiles": "O=C(NC1CCCCC1)N1CC2(C1)[C@H](c1ccccc1)[C@@H](CO)N2S(=O)(=O)Cc1ccccc1", "activity change": "-4.41% (inactive)"}
{"smiles": "O=C(N[C@@H]1C=C[C@H](CC(=O)N2CCOCC2)O[C@H]1CO)c1ccccn1", "activity change": "34% (inactive)"}
{"smiles": "COc1ccc2c3c(n(C)c2c1)[C@H](CO)NCC31CN(Cc2cc(F)ccc2F)C1", "activity change": "23% (inactive)"}
{"smiles": "C/C=C/c1ccccc1[C@H]1[C@@H](C#N)N(c2nc(CC)cs2)[C@@H]1CO", "activity change": "-82.9% (active)"}
{"smiles": "COc1ccc2c3c(n(C)c2c1)[C@@H](CO)N(Cc1ccncc1)CC31CN(C(=O)Nc2cccc(F)c2)C1", "activity change": "-46.3% (inactive)"}
{"smiles": "CC(=O)N1[C@H](CO)[C@H](c2ccccc2)C12CN(C(=O)c1ccccn1)C2", "activity change": "-28.2% (inactive)"}
{"smiles": "COc1cccc(-c2ccc([C@@H]3[C@@H](C#N)N(C(=O)c4ccccn4)[C@H]3CO)cc2)c1", "activity change": "-35.5% (inactive)"}
{"smiles": "C[C@H]1CCCCO[C@H](CN(C)S(=O)(=O)c2ccc(F)cc2)[C@@H](C)CN([C@@H](C)CO)C(=O)c2cc(NS(=O)(=O)c3cn(C)cn3)ccc2O1", "activity change": "9.89% (inactive)"}
{"smiles": "CC(C)CC#Cc1ccc2c(c1)O[C@@H](CN(C)C(=O)c1ccccc1F)[C@H](C)CN([C@H](C)CO)S2(=O)=O", "activity change": "-71.3% (inactive)"}
{"smiles": "CO[C@@H]1CN(C)C(=O)c2cc(NC(=O)Nc3cc(F)ccc3F)ccc2OC[C@@H](C)N(C)C[C@H]1C", "activity change": "-36.8% (inactive)"}
{"smiles": "COc1ccc2c3c(n(C)c2c1)[C@H](CO)N(Cc1ccccc1Cl)CC31CN(C(=O)CN(C)C)C1", "activity change": "-83.6% (active)"}
{"smiles": "O=C(Cc1ccccc1)N1C[C@@H]2[C@H](c3ccccc31)[C@@H](CO)N2C(=O)C1CC1", "activity change": "-0.357% (inactive)"}
{"smiles": "COc1ccc(S(=O)(=O)Nc2ccc3c(c2)CC(=O)N([C@@H](C)CO)C[C@H](C)[C@@H](CN(C)Cc2ccc(C(=O)O)cc2)O3)cc1", "activity change": "22.3% (inactive)"}
{"smiles": "COCCNC(=O)[C@@H]1[C@@H](CO)[C@@H]2Cn3c(ccc(-c4ccccc4F)c3=O)[C@@H]2N1C(=O)C1CC1", "activity change": "7.64% (inactive)"}
{"smiles": "COc1ccc(-c2ccc([C@@H]3[C@H](CN(C)S(C)(=O)=O)N[C@@H]3CO)cc2)cc1", "activity change": "-61.4% (inactive)"}
{"smiles": "CC(C)CC#Cc1ccc([C@@H]2[C@@H](CO)N3C(=O)CN(C(=O)Nc4ccc(F)cc4)C[C@H]23)cc1", "activity change": "-28.4% (inactive)"}
{"smiles": "C[C@@H]1CN([C@@H](C)CO)S(=O)(=O)c2ccc(C#Cc3ccc(F)cc3)cc2O[C@H]1CN(C)S(C)(=O)=O", "activity change": "-67.9% (inactive)"}
{"smiles": "C[C@@H]1CN([C@H](C)CO)S(=O)(=O)c2ccc(C3=CCCC3)cc2O[C@H]1CN(C)C(=O)Nc1ccc2c(c1)OCO2", "activity change": "-57.4% (inactive)"}
{"smiles": "C[C@@H]1CCCCO[C@H](CN(C)Cc2ccccc2)[C@@H](C)CN([C@@H](C)CO)C(=O)c2cc(NC(=O)Nc3ccc(F)cc3)ccc2O1", "activity change": "-73.3% (inactive)"}
{"smiles": "C[C@H](CO)N1C[C@H](C)[C@@H](CN(C)C(=O)C2CC2)Oc2cc(-c3cccc(C#N)c3)ccc2S1(=O)=O", "activity change": "-26.1% (inactive)"}
{"smiles": "C[C@H](CO)N1C[C@H](C)[C@@H](CN(C)Cc2ccc(Cl)c(Cl)c2)Oc2ccc(NC(=O)Nc3ccc(C(F)(F)F)cc3)cc2CC1=O", "activity change": "-87.2% (active)"}
{"smiles": "C[C@@H]1CCCCO[C@@H](CN(C)S(=O)(=O)c2cn(C)cn2)[C@H](C)CN([C@@H](C)CO)C(=O)c2cc(NC(=O)Nc3ccccc3)ccc2O1", "activity change": "-13.9% (inactive)"}
{"smiles": "C[C@@H]1CCCCO[C@@H](CN(C)Cc2ccc3c(c2)OCO3)[C@@H](C)CN([C@@H](C)CO)C(=O)c2cc(NC(=O)Nc3ccccc3)ccc2O1", "activity change": "-36.8% (inactive)"}
{"smiles": "CCCNC(=O)C[C@H]1CC[C@@H]2[C@H](COc3ccc(NC(=O)c4ccc(OC)cc4)cc3C(=O)N2C)O1", "activity change": "-22.5% (inactive)"}
{"smiles": "COc1ccc(S(=O)(=O)N(C)C[C@H]2Oc3c(NC(=O)CCCCCC(=O)Nc4ccccc4N)cccc3C(=O)N([C@H](C)CO)C[C@H]2C)cc1", "activity change": "-89.5% (active)"}
{"smiles": "CO[C@H]1CN(C)C(=O)c2cc(NC(=O)Nc3cccc(F)c3)ccc2OC[C@H](C)N(C(C)=O)C[C@H]1C", "activity change": "-27.3% (inactive)"}
